Our source for the fold fluorescence values is PubChem BioAssay.

Values without a mark were called inactive. Activity calls are given as the source filed them. No rule for the calls is given here.

A short description of this experiment: inhibitors of Cryptococcus chitosan production, flow cytometry, Cibacron Brilliant Red staining (AID 1347148).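 Also: compound exposure lasted three days at 37 degrees C.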 The settings on record: Cryptococcus neoformans chitosan, active compounds read low; at 10 µM unless noted.
For the molecule `CCCCCCOC(=O)C1(O)CC2OC1(C)n1c3ccccc3c3c4c(c5c6ccccc6n2c5c31)C(=O)NC4` (configuration not stated), the fold fluorescence was 4.72 [at 9.3 µM].
With `CCCCC[C@@H](O)/C=C/[C@H]1[C@@H]2C/C(=C/CCCC(=O)O)O[C@@H]2C[C@@H]1O` the figure was 4.1.
As to `OC[C@@H]1NC[C@H](O)[C@H](O)[C@H]1O`, the fold fluorescence was 8.15 [at 306.4 µM].
On to `C/C=C/C/C=C/CCC(=O)[C@@H]1O[C@@H]1C(N)=O`, for which the fold fluorescence is 8.37 [at 223.9 µM].
Consider `CCCCC[C@@H](O)CC[C@H]1[C@H](CCCCCCC(=O)O)C(=O)C[C@@H]1O`, for which the fold fluorescence is 5.11.
Under `C=C[C@@H]1CN2CCC1C[C@H]2[C@H](O)c1ccnc2ccc(OC)cc12` (some centres not stated) stands 3.61 [at 154.1 µM].
Turning to `CCCCC[C@@H](O)/C=C/[C@H]1[C@H](CCCCCCC(=O)O)[C@H](O)C[C@@H]1O`, the fold fluorescence is 3.58.
Take `CCCCCCCCCCCCCCCC(=O)C1=C(O)[C@H](CO)OC1=O`: the fold fluorescence was 2.82 [at 135.7 µM] (active).
With `C=C1CC[C@@H](O)C/C1=C/C=C1\CCC[C@]2(C)[C@@H]1CC[C@H]2[C@@H](C)CCCC(C)(C)O` the figure was 5.68.
Turning to `CNC(=O)[C@@H]1O[C@H](n2cnc3c(NCc4cccc(I)c4)ncnc32)C(O)[C@@H]1O` (some centres not stated), the fold fluorescence is 4.36 [at 98 µM].
Under `COc1ccc(CCN(C)CCC[C@@](C#N)(c2cc(OC)c(OC)c(OC)c2)C(C)C)cc1OC` stands 4.22 [at 103.2 µM].
With `C=C1CC[C@@H](O)C/C1=C/C=C1\CCC[C@]2(C)[C@@H]1CC[C@H]2[C@@H](C)CC[C@H](O)C(C)(C)O` the figure was 6.63; with `CCCCCCCCCCCCCCCCOC[C@@H](COP(=O)([O-])OCC[N+](C)(C)C)OC`, 4.86.
As to `CC(=O)OCO[C@H](c1ccc2ccccc2c1)P(=O)(OCOC(C)=O)OCOC(C)=O`, the fold fluorescence is 4.04 [at 110 µM].
With `CCCCC[C@@H](O)/C=C/[C@H]1[C@H](C/C=C\CCCC(=O)O)[C@@H]2CO[C@H]1C2` the figure was 4.13; with `O=C(O)CNC(=O)[C@H](CS)Cc1ccccc1`, 3.85 [at 197.4 µM]; with `CCCCCCCCCCCCCCCCCCOC[C@@H](COP(=O)([O-])OCC[N+](C)(C)C)OC`, 5.31.
For `CCCCC[C@@H](O)/C=C/[C@H]1[C@H](CCCCCCC(=O)O)C(=O)C[C@@H]1O`, the fold fluorescence is 4.03.
Under `COc1c(O)c2c(=O)cc(OC)c3c4c(OC)cc(=O)c5c(O)c(OC)c(C[C@H](C)OC(=O)c6ccccc6)c(c(c1C[C@H](C)OC(=O)Oc1ccc(O)cc1)c23)c54` stands 6.48 [at 6.3 µM].
Regarding `CC(=O)[C@@H]1[C@@H](C#N)C[C@@H]2[C@H]3CC=C4C[C@H](O)CC[C@@]4(C)[C@@H]3CC[C@]21C`, the fold fluorescence is 3.64 [at 146.4 µM].
Under `CCCCC[C@H](O)c1cccc(OCc2ccc3ccccc3n2)c1` stands 5.53; under `CC[C@H](C)[C@H](N)C(=O)N[C@@H](CC(N)=O)C(=O)N[C@@H](CC(C)C)C(=O)N[C@@H](CCCCN)C(=O)N[C@@H](C)C(=O)N[C@@H](CC(C)C)C(=O)N[C@@H](C)C(=O)N[C@@H](C)C(=O)N[C@@H](CC(C)C)C(=O)N[C@@H](C)C(=O)N[C@@H](CCCCN)C(=O)N[C@@H](CCCCN)C(=O)N[C@H](C(=O)N[C@@H](CC(C)C)C(N)=O)[C@@H](C)CC`, 3.8 [at 33.8 µM].
With `CCCCC(C)(C)[C@@H](O)/C=C/[C@H]1[C@H](C/C=C\CCCC(=O)O)C(=O)C[C@@H]1O` the figure was 4.79; with `CC[C@H]1/C=C(\C)C[C@@H](C)C[C@@H](OC)[C@@H]2O[C@](O)(C(=O)C(=O)N3CCCC[C@@H]3C(=O)O[C@@H](/C(C)=C/[C@H]3CC[C@H](O)[C@@H](OC)C3)[C@@H](C)[C@H](O)CC1=O)[C@@H](C)C[C@H]2OC`, 13.8 [at 63.1 µM]; with `CCCCCCCCCCCC[C@H](O)C(=O)O`, 5.23.
Take `CC(=O)O[C@@H]1C(=O)[C@]2(C)C([C@@H](OC(=O)c3ccccc3)[C@@]3(O)C[C@@H](OC(=O)[C@@H](O)[C@H](NC(=O)c4ccccc4)c4ccccc4)C(C)=C1C3(C)C)[C@@]1(OC(C)=O)CO[C@H]1C[C@H]2O` (some centres not stated): the fold fluorescence was 4.34 [at 58.6 µM].
As for `COC(=O)C1=C(C)NC(C)=C(C(=O)OCCSc2ccccc2)[C@H]1C`, the fold fluorescence is 8.74 [at 138.3 µM].
